This note sets out measurements from PubChem BioAssay (Tox21).

Experiment [1] is described as follows: qHTS assay to identify small molecule antagonists of the glucocorticoid receptor (GR) signaling pathway - cell viability counter screen (AID 720693). Note: nearly all actives have a fitted effect of over 55% in size. Note: potency is the fitted concentration of half-maximal effect. In general terms: qHTS replaces the single test concentration by a dilution series.
Experiment [2] is described as follows: qHTS assay for identifying genotoxic compounds that show differential cytotoxicity against isogenic chicken DT40 cell lines with known DNA damage response pathways - wild type cell line (AID 743012). Note: nearly all actives have a fitted effect of over 60% in size. Note: potency is the fitted concentration of half-maximal effect. The method in brief: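 Cells (DT40 wild type, 300/well) are treated with DMSO-dissolved compounds after a ~0.5 h pre-incubation and kept 40 h at 37 C/5% CO2. Viability is then measured by CellTiter-Glo luminescence following 30 min at room temperature.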

Experiment [3] in a line: qHTS assay for identifying genotoxic compounds that show differential cytotoxicity against isogenic chicken DT40 cell lines with known DNA damage response pathways - Rev3 mutant cell line (AID 743014). Note: nearly all actives have a fitted effect of over 55% in size. Note: potency is the fitted concentration of half-maximal effect.
Experiment [4] can be described thus: qHTS assay for identifying genotoxic compounds that show differential cytotoxicity against isogenic chicken DT40 cell lines with known DNA damage response pathways - Rad54/Ku70 mutant cell line (AID 743015). Note: nearly all actives have a fitted effect of over 60% in size. Note: potency is the fitted concentration of half-maximal effect.
Experiment [5] can be described thus: qHTS assay to identify small molecule antagonists of the androgen receptor (AR) signaling pathway using the MDA cell line - cell viability counter screen (AID 743041; note: nearly all actives have a fitted effect of over 45% in size; note: potency is the fitted concentration of half-maximal effect). The method in brief: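 MDA-kb2 AR-luc cells (MMTV-luciferase, AR/GR responsive) treated with compounds plus R1881 agonist for 16 h at 37C. CellTiter-Fluor added at 15.5 h; fluorescence read after 30 min in the same wells.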

Experiment [6] can be described thus: qHTS assay to identify small molecule antagonists of the thyroid receptor (TR) signaling pathway - cell viability counter screen (AID 743064). Note: nearly all actives have a fitted effect of over 50% in size. Note: potency is the fitted concentration of half-maximal effect. An outline of the steps: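 Fluorescence from CellTiter-Fluor, added after 23.5 h exposure at 37 °C, reported viability of GH3.TRE-Luc cells co-treated with compound and 1 nM T3. Measured in the same wells as the luciferase TR readout.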

Experiment [7] can be described thus: qHTS assay to identify small molecule antagonists of the androgen receptor (AR) signaling pathway - cell viability counter screen (AID 743033; note: nearly all actives have a fitted effect of over 45% in size).
Experiment [8] deals with Androgen receptor (Homo sapiens) (UniProt P10275). The experiment can be described thus: qHTS assay to identify small molecule agonists of the androgen receptor (AR) signaling pathway (AID 743036; active = well fitted activation curve with a large enough effect in the signal ratio in the repeat runs, with a control signal flat, not every such curve was filed as active; the % refers to the signal ratio). An outline of the steps: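 Fluorescence from a beta-lactamase FRET substrate served as read-out in AR-UAS-bla GripTite HEK293 cells. Cells were treated with DMSO-dissolved compounds for 16 h at 37C, then with LiveBLAzer B/G substrate for 2 h at room temperature.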
Androgen receptor (Homo sapiens), sequence (P10275 whole entry, looked up): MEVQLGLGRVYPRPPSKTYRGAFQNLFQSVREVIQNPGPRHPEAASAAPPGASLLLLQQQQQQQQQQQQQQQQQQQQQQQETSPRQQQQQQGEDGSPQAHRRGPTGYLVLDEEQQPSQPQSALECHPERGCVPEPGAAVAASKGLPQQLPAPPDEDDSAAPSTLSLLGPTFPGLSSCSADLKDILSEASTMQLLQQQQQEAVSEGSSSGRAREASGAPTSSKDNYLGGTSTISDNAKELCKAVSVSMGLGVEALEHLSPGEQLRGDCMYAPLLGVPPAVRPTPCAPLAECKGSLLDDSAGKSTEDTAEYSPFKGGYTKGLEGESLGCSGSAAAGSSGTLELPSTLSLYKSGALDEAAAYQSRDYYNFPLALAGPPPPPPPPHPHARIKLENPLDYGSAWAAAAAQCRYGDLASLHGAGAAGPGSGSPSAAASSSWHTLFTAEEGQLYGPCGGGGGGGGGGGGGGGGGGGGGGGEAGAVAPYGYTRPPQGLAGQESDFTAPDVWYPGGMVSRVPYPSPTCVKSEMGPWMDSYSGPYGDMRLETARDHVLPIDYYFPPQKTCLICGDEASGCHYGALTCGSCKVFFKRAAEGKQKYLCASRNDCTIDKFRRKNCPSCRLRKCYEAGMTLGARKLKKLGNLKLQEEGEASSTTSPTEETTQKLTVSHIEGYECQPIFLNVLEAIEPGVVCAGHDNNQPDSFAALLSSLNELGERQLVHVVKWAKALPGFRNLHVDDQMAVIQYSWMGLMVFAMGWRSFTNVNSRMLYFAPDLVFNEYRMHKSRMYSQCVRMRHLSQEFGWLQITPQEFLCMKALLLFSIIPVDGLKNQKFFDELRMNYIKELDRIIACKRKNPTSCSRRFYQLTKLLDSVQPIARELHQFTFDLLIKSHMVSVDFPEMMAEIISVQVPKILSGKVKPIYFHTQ

Experiment [9] has the same target. The experiment can be described thus: qHTS assay to identify small molecule agonists of the androgen receptor (AR) signaling pathway using the MDA cell line (AID 743040; note: nearly all actives have a fitted effect of over 20% in size). The method in brief:
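MDA-kb2 breast carcinoma cells carrying MMTV-luciferase (responsive to AR and GR), plated 5 h then treated 16 h with compounds at 37C, 0% CO2. Read-out was ONE-Glo luminescence after 30 min at room temperature.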

Experiment [10] has the same target. The experiment can be described thus: qHTS assay to identify small molecule antagonists of the androgen receptor (AR) signaling pathway using the MDA cell line (AID 743042; note: nearly all actives have a fitted effect of over 55% in size). An outline of the steps:
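MDA-kb2 breast carcinoma cells carrying MMTV-luciferase (AR/GR responsive) were co-treated with compounds and the agonist R1881 for 16 h at 37C. Inhibition read as ONE-Glo luminescence; CellTiter-Fluor fluorescence measured in parallel for cytotoxicity.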

Where “and” joins values, the source holds several entries; their conditions need not be identical. Identical values can stand only once. Records with an inconclusive call do not appear. More than one record can exist for a structure, and the calls need not agree. Calls of active or inactive are those of the source. Unless noted, calls come from the whole dose curve; as a rule, active = well fitted curve in the direction sought with a large enough effect in the repeat runs; inconclusive = weak or mixed curves; inactive = no such curve, though single readings can be large; an effect the other way counts as inactive or inconclusive.

Regarding `CC1=C(Br)C(=O)C(Br)=C/C1=C(/c1ccccc1S(=O)(=O)O)c1cc(Br)c(O)c(Br)c1C`, the Potency entry in experiment [1] is “inactive”. For the same compound, the Potency is 20.8 µM (active) in [2]; 20.8 µM (active) in experiment [3]; 20.8 µM (active) in experiment [4]; 41.5 µM (active) in [5]; 46.6 µM (active) in [6].

As to `CC(C)(c1ccccc1)c1ccccc1`, the Potency result in experiment [1], in experiment [2], in experiment [3], in experiment [4], in [7] and in [5] was “inactive” in each case. Further, the Potency entry in experiment [6] was “inactive”.

Turning to `CC1CC(C)C(=O)C1=O` (stereo not given), the Potency entry in experiment [1], in experiment [2], in [3], in experiment [4], in [7] and in experiment [5] was “inactive” throughout. The Potency entry in [6] was “inactive”.

In the case of `Cc1c(C)c2c(c(C)c1OC(=O)CCC(=O)OCCO)CC[C@@](C)(CCC[C@H](C)CCC[C@H](C)CCCC(C)C)O2`, the Potency in experiment [1] is 21.3 µM (active); in [2], 11.9 µM (active); in [3], 10.6 µM (active); in experiment [4] it was 11.9 µM (active); in experiment [6] it was 11.9 µM (active). For the same compound, the Potency entry in experiment [7] was “inactive”.

Regarding `CC(CO)CO`, the Potency result in experiment [1], in experiment [2], in [3], in experiment [4], in [7] and in [5] was “inactive” each time. Moreover, the Potency result in experiment [6] was “inactive”.

As for `CCOc1ccc(Cc2nccc3cc(OCC)c(OCC)cc23)cc1OCC`, the Potency result in experiment [1], in [5] and in experiment [6] was “inactive” in each case. The Potency in experiment [2] is 4.03 µM (active); in experiment [3], 5.07 µM (active); in experiment [4] it was 5.07 µM (active). The compound was classed as inactive in experiment [8] and in [9].

On to `CC1CC(OC(=O)C(O)c2ccccc2)CC(C)(C)N1C` (stereo not given), for which the Potency entry in [1], in experiment [2], in experiment [3], in experiment [4], in [7] and in experiment [5] was “inactive” each time. Also, the Potency result in experiment [6] is “inactive”.

Take `CC(CCC(=O)O)C(=O)O` (stereo not given): the Potency result in [1], in experiment [2], in experiment [3], in experiment [4], in [7] and in experiment [5] was “inactive” throughout. In addition, the Potency entry in experiment [6] was “inactive”.

For the compound `CC(C)(C)C(=O)C(=O)O`, the Potency entry in [1], in experiment [2], in experiment [3], in experiment [4], in experiment [7] and in [5] was “inactive” in each case. Moreover, the Potency entry in [6] is “inactive”.

As for `CN1CCCC(n2nc(Cc3ccc(Cl)cc3)c3ccccc3c2=O)CC1` (stereo not given), the Potency entry in [1] and in [7] was “inactive” in each case. Moreover, the Potency is 11.9 µM (active) in experiment [2], 21.1 µM (active) in experiment [3], 16.8 µM (active) in experiment [4] and 21.1 µM (active) in [6].

On to `CCC(C)(C)OC`, for which the Potency result in experiment [1], in experiment [2], in [3], in experiment [4], in experiment [7] and in experiment [5] was “inactive” in each case. Besides, the Potency result in [6] is “inactive”.

Regarding `O[C@@H]1CO[C@H]2[C@@H]1OC[C@@H]2O`, the Potency result in experiment [1], in experiment [2], in experiment [3], in experiment [4], in experiment [7] and in experiment [5] was “inactive” in each case. Also, in experiment [6], the Potency entry was “inactive”.

With `CCCCCCCCCCC(=O)O`, the Potency entry in experiment [1], in experiment [2], in experiment [3], in [4], in [7] and in experiment [5] was “inactive” in each case. The Potency entry in [6] was “inactive”.

For the compound `CC(C)c1nc(CN(C)C(=O)N[C@H](C(=O)N[C@@H](Cc2ccccc2)C[C@H](O)[C@H](Cc2ccccc2)NC(=O)OCc2cncs2)C(C)C)cs1`, the Potency result in experiment [1], in experiment [3], in experiment [7] and in experiment [5] was “inactive” each time. Besides, the Potency result in experiment [2] is “inactive and 23.7 µM (active)”; in experiment [4] it was 23.7 µM (active); in [6] it was 15 µM (active).

As to `C/C=C\C/C=C/CCCCCCCCOC(C)=O`, the Potency result in experiment [1] and in [5] was “inactive” in each case. The results for the Potency in experiment [2], in experiment [3] and in [4] were 27.3 µM (active), 27.3 µM (active) and 24.3 µM (active), respectively.

As to `C=Cc1ccc(S(=O)(=O)O)cc1`, the Potency result in [1], in [7] and in [5] was “inactive” throughout. Also, the Potency result was “inactive and 30.6 µM (active)” in experiment [2]; “inactive and 38.6 µM (active)” in experiment [3]; “inactive and 2.17 µM (active)” in [4]; “inactive and 9.69 µM (active)” in experiment [6].

In the case of `CCOC(=O)c1ccc(OCCN2C[C@H](O)[C@@H](O)[C@H](O)[C@H]2CO)cc1`, the Potency entry in experiment [1], in [2], in experiment [3], in experiment [4], in experiment [7] and in [5] was “inactive” in each case. The Potency entry in experiment [6] was “inactive”.

On to `CC1(C)O[C@@H]2C[C@H]3[C@@H]4C[C@H](F)C5=CC(=O)C=C[C@]5(C)[C@H]4[C@@H](O)C[C@]3(C)[C@]2(C(=O)CO)O1`, for which the Potency result in experiment [1], in experiment [2], in [3], in experiment [4], in [5] and in [6] was “inactive” each time.

For `NCCNCCO`, the Potency result in experiment [1], in experiment [2], in [3], in experiment [4], in [7] and in experiment [5] was “inactive” each time. Further, the Potency result in [6] is “inactive”.

Regarding `Cc1ccc(OC(=O)c2ccccc2O)cc1`, the Potency entry in [1], in [2], in experiment [3], in experiment [4], in experiment [7] and in experiment [5] was “inactive” throughout. For the same compound, in [6], the Potency result was “inactive”.

Turning to `c1ccc(C[n+]2cccc3ccccc32)cc1`, the Potency result in experiment [1] and in [6] was “inactive” each time. The Potency is 54.5 µM (active) in experiment [2], 27.3 µM (active) in [3], 27.3 µM (active) in experiment [4] and 61.1 µM (active) in experiment [5].

`COc1ncnc(NS(=O)(=O)c2ccc(N)cc2)c1OC`: the Potency entry in experiment [1], in experiment [2], in [3], in experiment [4], in experiment [7] and in [5] was “inactive” each time. For the same compound, the Potency result in experiment [6] was “inactive”.

`CCCCOc1ccc(OCCCN2CCOCC2)cc1`: the Potency result in [1], in [7] and in [5] was “inactive” each time. In addition, the figures for the Potency in experiment [2] and in [4] were 2.54 µM (active) and 2.27 µM (active), respectively.

`COc1cc(N)c(Cl)cc1C(=O)NC1CCN(CCCOc2ccc(F)cc2)CC1OC` (stereo not given): the Potency result in [1], in experiment [7] and in [5] was “inactive” each time. The Potency in [2] is 11.4 µM (active); in experiment [4], 12.7 µM (active); in [6] it was 11.4 µM (active).

For `O=C1c2ccccc2C(=O)c2c(O)c(O)cc(O)c21`, the Potency result in experiment [1], in experiment [2], in [7] and in [10] was “inactive” each time. Further, the Potency in experiment [4] is 48.6 µM (active); in [6], 54.5 µM (active). Moreover, in experiment [9], the compound was classed as inactive.

In the case of `CCCCCC[C@@H](O)C/C=C\CCCCCCCC(=O)OCC(O)CO` (stereo not given in full), the Potency entry in experiment [1], in experiment [2], in experiment [4], in experiment [7], in experiment [5] and in experiment [10] was “inactive” in each case. Further, in [6], the Potency result was “inactive”. The result in experiment [8] and in experiment [9] was inactive.

On to `CCCC(C(=O)OCCN(CC)CC)(c1ccccc1)c1ccccc1`, for which, in [1], the Potency result is “inactive”. In addition, the Potency is 8.41 µM (active) in experiment [2], 10.6 µM (active) in experiment [3], 18.8 µM (active) in [4] and 23.7 µM (active) in experiment [6].
